Source: PubChem BioAssay (National Center for Advancing Translational Sciences (NCATS))
Sampled rows, rich in hits. Any-hit rate of the full collection: about 7.3%.
HCV inhibitor: qHTS Assay for Inhibitors of Hepatitis C Virus (HCV). Huh7.5.1 HCVcc-Cre infection, luciferase reporter, 44 h. Potency, µM (doses to about 41.8 µM), usual class: inhibitors. actives 3.4% (n = 340,000); active means well fitted inhibition curve with a large enough effect; inconclusive means small, poorly fitted or top-dose-only effect, or another doubt; inactive means no such curve, though single readings can be large or run the other way
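Reporter virus HCVcc-Cre (~0.5 moi) infects cells exposed to compound; seeding density 1,000 cells/well with 4 h settling beforehand. Luminescence, 15 sec read, taken 44 h post-infection following a 15 min RT substrate incubation.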
FMDV inh: High Throughput Screening for Foot and Mouth Disease Virus Antivirals; AID 1159524, 2015; Potency, µM (top dose mostly 57.9 µM), usual class: inhibitors; FMDV antiviral cell-based qHTS; actives 1.2% (n = 410,000); calls by dose curve; tested in HEK293T cells; further: read-out not given here; nearly all actives have a fitted effect of over 45% in size
VACV Venus inh: qHTS for Stage-Specific Inhibitors of Vaccinia Orthopoxvirus: Venus Reporter Primary qHTS. Vaccinia virus Venus reporter expression, fluorescence. Potency, µM (series often up to 36.5 µM), usual class: inhibitors. AID 720580, 2013. actives 0.46% (n = 330,000); calls by dose curve; tested in A549 cells; further: nearly all actives have a fitted effect of over 30% in size
HCMV antiviral: qHTS Assay for inhibitors of the human cytomegalovirus (HCMV); AID 1259415, 2018; activity change, negative = inhibition, % at 57.5 µM; HFF cells, HCMV-luciferase reporter, 72 h; active compounds read low; actives 4.5% (n = 410,000); in the data active means activity change below about -60%; inconclusive means no clear call, values can overlap the other calls; inactive means above about -39%
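Two-dose cell screen: HFF monolayers treated with compounds and infected with luciferase-expressing HCMV at 1 PFU/cell, 72 h at 37C, then lysed for luciferase measurement.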
VACV mCherry inh: qHTS for Stage-Specific Inhibitors of Vaccinia Orthopoxvirus: mCherry Reporter Primary qHTS; Vaccinia virus mCherry reporter infection, fluorescence; Potency, µM (highest dose often 36.5 µM), actives largely listed as inhibitors; actives 0.63% (n = 310,000); AID 720579, 2013; calls by dose curve; tested in A549 cells; further: nearly all actives have a fitted effect of over 35% in size
A number is an active result; . = inactive; ? = inconclusive; / = not tested or not shown; [ ] = another dose, or the depositor's remark.

SMILES	HCV inhibitor	FMDV inh	VACV Venus inh	HCMV antiviral	VACV mCherry inh
COc1ccc(-c2nc(-c3ccncc3)no2)cc1	.	.	/	.	/
Cc1ccc2oc(=O)c3cc(C(=O)NCCCN4CCCCCC4)sc3c2c1	?	.	.	.	.
O=C(N/N=C/c1ccc[nH]1)c1c[nH]c2ccccc12	0.89µM	.	/	.	/
c1ccc2c(SCc3cn4ccccc4n3)nncc2c1	.	.	/	-60	/
CN(C)C(=O)O/N=C(\N)COc1ccc(C(C)(C)C)cc1	?	.	/	-100	/
Cn1cc(C(=O)NCc2ccc(Cl)cc2)c(=O)c2cc(S(=O)(=O)N3CCCCCC3)ccc21	/	.	.	.	?
COc1cc2oc(-c3ccc(O)cc3)cc(=O)c2c(O)c1OC	?	.	.	-110	.
O=C(CNc1ccc(C(F)(F)F)cc1)Nc1cccc(S(=O)(=O)N2CCCC2)c1	?	.	/	.	/
CCOC(=O)c1c(C)oc2ncnc(N3CCN(c4ccccc4OC)CC3)c12	/	?	.	.	.
O=C(NCC1(N2CCCCC2)CCCC1)c1cnn(-c2nccc(-c3cccs3)n2)c1C1CC1	/	.	.	/	.
O=C(NC1CCN(S(=O)(=O)c2cccc([N+](=O)[O-])c2)CC1)C1CCCCC1	.	.	.	.	.
COc1cc(C(=O)NCCCN(C)C)ccc1OCC(=O)Nc1cccc(C(F)(F)F)c1	?	.	.	.	.
CCOc1ccccc1NC(=O)Nc1ccc2c(c1)CCC2	12.6µM	.	/	.	/
CN(CC(=O)Nc1ccc(F)cc1)C(=O)C1CCN(S(=O)(=O)c2ccc3c(c2)OCCO3)CC1	?	.	.	.	.
Fc1ccc(-n2cc(-c3ccccc3)[n+]3c2SCC3)cc1	.	.	/	?	/
Cc1cc(NC(=O)CSc2nnnn2-c2ccccc2C)no1	.	.	.	-113	.
Cc1cc(C)c2c(CN3CCCCC3)cc(=O)oc2c1	.	.	.	.	.
Cc1ccc(-n2nnnc2SCn2nnc3ccccc3c2=O)c(C)c1	?	?	/	-86	/
CC(NC(=O)C1CCOCC1)c1nnc2n1CCN(Cc1cc3c(cc1Cl)OCO3)CC2 (stereo unspecified)	/	.	.	/	.
CCOc1ccc(CNC(=O)C2CCCN(c3nn4cc(-c5ccc(OC)cc5)nc4s3)C2)cc1 (stereo unspecified)	/	.	?	.	?
COc1ccc(Nc2nc(-c3ccccc3)nc3ccccc23)c(OC)c1	2µM	.	.	?	?
O=C(c1ccc(Cl)cc1)c1ccc(CN2C(=O)c3ccccc3C2=O)o1	.	.	.	.	.
CCc1ccc2oc(C(=O)N(Cc3ccc(N(C)C)cc3)Cc3ccco3)c(C)c2c1	/	.	.	.	.
COc1ccc(CCn2c3c(c(=O)[nH]c2=S)CN(CC(C)C)CN3)cc1OC	/	/	.	/	.
OC1(C#CCN2CCCC2)CCCCC1	.	.	/	.	/
SMILES	HCV inhibitor	FMDV inh	VACV Venus inh	HCMV antiviral	VACV mCherry inh
CC(C)CN1C(=O)/C(=C/c2cccs2)NC1=S	.	.	/	-62.5	/
CCN(CC)S(=O)(=O)c1ccc(NC(=O)c2ccc(CN3CCOCC3)cc2)cc1	?	/	?	-95	?
CC1(C(=O)NCc2ccccc2)CCC(=O)N1CCCn1ccnc1 (stereo unspecified)	/	.	.	-99	.
CCOC(=O)c1c(-c2ccc(C)o2)csc1NC(=O)CSc1nnc(C)s1	?	/	.	.	.
CC(=O)c1cccc(NC(=O)c2cccc(NC(=O)c3ccco3)c2)c1	.	.	.	.	.
COc1ccc(-c2cn3cccnc3n2)cc1NC(=O)COc1ccccc1	/	.	.	.	?
COc1ccc(CCNC(=O)c2nnn(-c3ccccc3OC)c2N)cc1OC	.	.	.	.	.
CC(C)CC(N)c1csc(NC(=O)c2cc(C(C)(C)C)nn2Cc2ccccc2)n1 (stereo unspecified)	/	?	12.6µM	-96.3	11.2µM
CCNC(=O)c1cc2c(=O)n3cccc(C)c3nc2n(CCc2ccccc2)c1=N	?	.	.	-103	.
COCC(=O)Nc1cc(C(=O)N2CCN(c3ccc(Cl)cn3)CC2)c2c(c1)nc(C1CCC1)n2C	/	.	.	/	.
COc1cccc(CN(C)C(=O)c2cccc(NC(=O)CC3SC(N4CCCCC4)=NC3=O)c2)c1OC (stereo unspecified)	.	?	/	.	/
COc1ccccc1NC(=O)c1cc(Sc2nncn2C)nc2ccccc12	.	.	11µM	.	/
COCCn1c(=O)c(-c2cc(F)cc(F)c2)nc2cnc(Nc3cccc(OC)c3)nc21	/	.	/	/	/
CCn1c(=S)sc2c(=O)n(-c3ccccc3)c(=S)[nH]c21	.	.	.	-94.1	.
O=C(NCCN1CCC2(CC1)C(=O)NCN2c1cccc(F)c1)c1ccc2ccccc2c1	/	.	.	-101	.
O=C(NCc1ccccn1)[C@H]1[C@H](CO)[C@H]2Cn3c(cccc3=O)[C@@H]1N2CC1CCCCC1	/	/	/	.	/
CC(=O)Nc1ccc(NC(=O)COC(=O)C2(c3ccc(Cl)cc3)CCCC2)cc1	?	28µM	.	?	.
O=C(Nc1ccc(Cc2ccncc2)cc1)c1ccc(S(=O)(=O)N2CCOCC2)cc1	?	18µM	?	-73	?
COc1ccccc1CN(C)CC(=O)Nc1cccc2ccccc12	.	.	.	.	?
CCOc1ccc(CNC(=O)CCS(=O)(=O)c2cc3c(cc2Cl)NC(=O)CO3)cc1OC	/	.	.	.	.
Cc1ccc(/C=N/Nc2nc(N3CCCCC3)nc(N3CCCCC3)n2)o1	?	.	.	.	.
Cc1cc(N2CCC(C(=O)N3CCN(c4cccc(C)c4C)CC3)CC2)n2ncnc2n1	?	.	.	-88.6	?
COc1cc(C2c3cc4c(cc3OC(C)(N3CCCC3)C2C)OCO4)cc(OC)c1OC (stereo unspecified)	?	.	?	-68	?
CNc1nc(NCc2cccc(OC)c2)c2sccc2n1	/	?	.	?	.
CCN(CC)C(=O)[C@H]1C[C@H](CC(=O)NCCCn2ccnc2)C(=O)N2CCc3c([nH]c4cc(-c5ccco5)ccc34)[C@]12C	.	.	.	.	.
CCOC(=O)[C@]12CCC=C1N(Cc1cccc3ccccc13)C(=O)[C@H](CC(=O)N1CCSCC1)C2	/	.	.	.	.
CCc1ccc(NC(=O)C2CCCN(c3nn4cc(-c5ccc(OC)cc5)nc4s3)C2)cc1 (stereo unspecified)	/	.	.	?	.
CCCC(=O)Nc1nc2c(OC)ccc(OC)c2s1	8.9µM	.	.	.	.
CCN(c1cc(C)cc(C)c1)S(=O)(=O)c1nnc(NC(=O)C(C)(C)C)s1	.	.	/	-67	/
